# Data as given in PubChem BioAssay AID492998 (Southern Research Specialized Biocontainment Screening …, 2010).
# Out of some 2,300 compounds screened, about 550 (24%) were called active. Not all results are given here. Results with a measured potency or affinity are listed apart. A number with no mark means an inactive call. How the calls were made is not given here.
# Test: Vero E6 cell cytotoxicity, dose response, cytotoxicity control for non-replicating M. tuberculosis project, secondary assay (AID 492998);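 further: 100% = vehicle-treated cells and 0% = background wells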
# Settings: series mostly up to 20 µM; viability: at the top concentration
row,Compound,viability
1,COC(=O)c1ccccc1Sc1ncnc2onc(C)c12,87.7%
2,Cc1noc2ncnc(Sc3ccc(Br)cc3)c12,72.2%
3,CCOC(=O)CNc1ccc(C(=O)OCC)cc1[N+](=O)[O-],95.5%
4,CC(C)c1ccc(N2C(=O)NC(=O)/C(=C/C=C/c3ccco3)C2=O)cc1,98%
5,Brc1ccc(CSc2nnc(-c3ccco3)o2)cc1,107%
6,CCCc1ccc(OCc2ccc(C(=O)N/N=C/c3cccnc3)o2)cc1,96.3%
7,Cc1cc(C)n(CC(=O)N/N=C/c2ccc([N+](=O)[O-])s2)n1,70.8%
8,CN1C(=O)NC(=O)/C(=C/c2ccc([N+](=O)[O-])s2)C1=O,97%
9,O=c1oc(/C=C/c2ccc([N+](=O)[O-])s2)nc2ccccc12,99.9%
10,NC(=O)c1ccc(N=Cc2ccc([N+](=O)[O-])s2)cc1,92.6%
11,NNC(=O)CNC(=O)C12CC3CC(CC(C3)C1)C2,95.4%
12,COc1ccccc1C1=NOC(COC(=O)c2ccc([N+](=O)[O-])cc2)C1 (stereo not given),98%
13,COCCNC(=O)c1cc2cc(Cl)cc(Cl)c2oc1=O,95.2%
14,Cc1cccc(OC(=O)c2sc3ncn(C)c(=O)c3c2C)c1,99.5%
15,CCn1c2ccccc2c2cc(CNCc3ccc(OC)cc3OC)ccc21,79.5%
16,O=C(COc1ccc(Cl)cc1)OCC(=O)N1CCCc2ccccc21,100%
17,CC(C)(C)/C(O)=C/c1nc2ccccc2oc1=O,89%
18,COc1ccc(NC(=O)c2cnc(SC)nc2)cc1,77.2%
19,COc1ccc(NC(=O)CO/N=C2/CCCc3nonc32)c(OC)c1,88%
20,CCOC(=O)N1CCC(N2CCCC(C(=O)c3ccc4cc(OC)ccc4c3)C2)CC1 (stereo not given),80.3%
21,COc1ccc(C(=O)COC(=O)c2ccc(Cl)nc2)c(OC)c1,90.3%
22,O=C(COC(=O)CC1CCCC1)Nc1ccc(OC(F)F)cc1,107%
23,CCCCOC(=O)c1ccc(OC(=O)c2cccnc2)cc1,85.5%
24,Cc1cc(C)cc(OC(=O)c2cccnc2)c1,87.5%
25,CCc1cccc(OCCCn2ccnc2)c1,99.3%

row,Compound,viability
1,CN1/C(=C\C(=O)COC(=O)c2ccc([N+](=O)[O-])o2)C(C)(C)c2ccccc21,79.5%
2,CN1/C(=C\C(=O)COC(=O)C2COc3ccccc3O2)C(C)(C)c2ccccc21 (stereo not given),94.6%
3,C=CC(=O)Oc1ccc(N2Cc3ccccc3C2=O)cc1,92.8%
4,CC1=NN(C(=O)CCCc2ccccc2)C(O)(C(F)(F)F)C1 (stereo not given),104%
5,Cc1ccc(/C(O)=C/c2nc3ccccc3oc2=O)cc1,89.3%
6,CN(CC(=O)Nc1ccc(Cl)cc1)C1CCCCC1,92.6%
7,COc1ccc(OCCCC(=O)Nc2ccc(N3CCOCC3)cc2)cc1,102%
8,CCOCCOC(=O)c1ccc(NC(=O)C2COc3ccccc3O2)cc1 (stereo not given),112%
9,CCOC(=O)COc1ccc2c(c1)c(C(C)=O)c(C)n2Cc1ccccc1,103%
10,Cc1c(C(=O)N(C)C)sc2nc(-c3ccccn3)[nH]c(=O)c12,70.9%
11,Cc1nnc(SCCC(=O)Nc2ccc(Cl)cc2)o1,111%
12,CCOc1ccc2nc(/N=C/c3nc(-c4ccccc4)oc3O)sc2c1,91%
13,Cc1nc2ccc(OC(=O)c3ccccc3)cc2s1,101%
14,O=C(COc1ccccc1)NNc1nc2ccccc2s1,102%
15,CCOc1ccc(OCC(=O)Nc2nccs2)cc1,96.3%
16,CCCNC(=O)OCC12CC3CC(CC(C3)C1)C2,94.7%
17,N=C1/C(=C/c2ccc(OC(=O)c3ccco3)cc2)C(=O)N=C2SC=CN12,107%
18,c1ccc(CNCCC(Cc2ccccc2)c2ccco2)cc1 (stereo not given),81.8%
19,CC(C)(C)C(=O)/C=C/Nc1ccccc1O,82%
20,CC(=O)c1ccc(Sc2nnnn2-c2ccccc2)c([N+](=O)[O-])c1,75%
21,Cc1cc(C)n(C(=O)c2ccc([N+](=O)[O-])cc2[N+](=O)[O-])n1,96.6%
22,CC(=O)Nc1ccc(NC(=O)c2cc([N+](=O)[O-])cc([N+](=O)[O-])c2)cc1,83.2%
23,O=C(NCc1cccs1)c1ccc([N+](=O)[O-])cc1,106%
24,COc1ccc2cc(C(=O)NCc3ccccc3)c(=O)oc2c1,108%
25,CC(C)OC(=O)c1cc(C(=O)c2cc(Cl)ccc2O)coc1=N,109%

row,Compound,viability
1,O=C(NNc1ccc([N+](=O)[O-])cc1)C1CC1c1ccccc1 (stereo not given),100%
2,CC(C)(C)c1ccc(OCCC(=O)OCC(=O)NC2CC2)cc1,108%
3,O=C(Oc1ccc(F)cc1)c1ccc2c(=O)n3c(nc2c1)CCC3,98.7%
4,COC(=O)c1ccc(N2CCN(CCNC(=O)Nc3ccc(OC)cc3)CC2)cc1,110%
5,C#CCSc1nnc(-c2ccc(C)cc2)o1,97.5%
6,C#CCSc1nnc(-c2ccc(O)cc2)o1,103%
7,Cc1cc(Cl)ccc1N(CC(=O)NCc1ccccc1)S(C)(=O)=O,108%
8,CCCCn1nnc(NC(=O)COc2ccc(Cl)c(C)c2)n1,107%
9,N#Cc1ccc(COC(=O)CCc2c[nH]c3ccccc23)cc1,98%
10,O=C(COC(=O)CCc1c[nH]c2ccccc12)NCc1ccc2c(c1)OCO2,106%
11,COc1ccc(OC(=O)CCc2c[nH]c3ccccc23)cc1,89.6%
12,O=C(COC(=O)CCc1c[nH]c2ccccc12)NCc1ccc(Cl)cc1,96.6%
13,C=Cc1cccc(NC(=O)COc2ccccc2)c1,95.2%
14,COc1ccc(Cc2nnc(SCc3ccc([N+](=O)[O-])cc3)o2)cc1,90.6%
15,Cc1[nH]nc2c1C(c1ccc(-c3ccc(Cl)cc3)o1)C(C#N)=C(N)O2 (stereo not given),85.1%
16,O=C1/C(=C/c2ccco2)CCC1C1CCCC1 (stereo not given),99.2%
17,CC(NC(=O)COc1ccccc1F)C1CC2CCC1C2 (stereo not given),93.9%
18,CCOC(=O)c1ccc(NC(=O)CCSCCc2ccccn2)cc1,102%
19,CCOc1ccc(-c2nc3ccccc3c(=O)o2)cc1,87%
20,CCOC(=O)N1CCC(NS(=O)(=O)c2cc3c(cc2Cl)NC(=O)CO3)CC1,106%
21,CCCNC(=O)N1CCC(c2ccc3c(c2)OCO3)CC1,96.4%
22,OCC1(CCOc2ccccc2)CCN(Cc2cc(Cl)ccc2O)CC1,99.6%
23,COc1ccc(C2(O)CCN(CCCCOc3ccccc3)CC2)cc1,101%
24,COc1cccc2cc(C(=O)c3ccc([N+](=O)[O-])cc3)oc12,105%
25,CC1COC(=O)C(NNc2ccc(Cl)c(Cl)c2)=N1 (stereo not given),101%
